Bioassay records from PubChem.
ALOX12 inh – ALOX12 (human) lipoxygenase inhibition; P18054; actives 1.1% (n = 580,000); purified 12hLO, xylenol orange hydroperoxide absorbance; AID 1671190; Potency, µM (titrated, usually from 108 µM), without a hit: at the highest dose activity change, negative = inhibition, most hits filed as inhibitors; note: potency is the fitted concentration of half-maximal effect; % is set by controls: 0 for no effect and ±100 for the full control effect
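Hydroperoxide product was detected by ferrous iron/xylenol orange as the 573 to 405 nm absorbance ratio. Arachidonic acid at 40 uM (final) was turned over for 30 min at room temperature by 150 nM human 12hLO, pH 7.0 Hepes buffer, after 15 min compound preincubation.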
LDHA block – blocks human lactate dehydrogenase A | activity change, % (values are at about 110 or 230 µM) | purified LDHA, NADH/diaphorase-resazurin fluorescence; active compounds read low | P00338 | AID 1347041 | actives 0.15% (n = 480,000); in the data active = activity change below about -30%; inconclusive = mostly about -25% to -30%;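 note: plate controls were DMSO wells for no effect and wells without enzyme for full effect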
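Resorufin fluorescence (ex540/em590), read at 0 and 20 min after diaphorase/resazurin addition, reports the NADH left after a 5 min room-temperature reaction of 2 nM human LDH5 with 0.06 mM NADH and 0.2 mM pyruvate.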
Nrf2 activator – activates Nrf2 signaling; actives 0.31% (n = 410,000); AREc32 ARE-luciferase reporter (MCF7-derived line), luminescence, 24 h; Potency, µM (top dose mostly 46.1 µM), for inactives: at the top dose activation, usual class: activators; note: potency is the fitted concentration of half-maximal effect; % of control where 0% means no effect; nearly all actives have a fitted effect of over 65% in size
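AREc32 cells carrying an ARE-driven firefly luciferase reporter were seeded at 1000 cells/well in OPTI-MEM with 5% FBS, then exposed to compound for 24 hr at 37 deg C. Luminescence was read with Steady-Glo after 30 min at RT.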
A549 viability – A549 cytotoxicity, counter-screen for Nrf2 inhibitors; actives 0.16% (n = 390,000); Potency, µM (highest dose often 46 µM), for inactives: at the highest dose activity change, negative = cytotoxicity, usual class: inhibitors; AID 504648; A549 ARE-Fluc cells, CellTiter-Fluor viability, 18-24 h; note: potency is the fitted concentration of half-maximal effect; % is set by controls: 0 for no effect and ±100 for the full control effect
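A549 ARE_Fluc cells in 5% FBS OPTI-MEM were exposed to compounds in concentration-response for 18-24 h at 37 deg C. Viability was read by CellTiter-Fluor fluorescence (Ex 405/Em 525) after 30 min, before the luciferase read.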
mIDH1 inhibitor – inhibitors of human mutant IDH1 R132H; O75874; IDH1-R132H enzyme, NADPH consumption, diaphorase/resazurin fluorescence; Potency, µM (top dose mostly 76.6 µM), without a hit: top-dose activity change, negative = inhibition, hits mostly inhibitors; actives 0.093% (n = 390,000); AID 602179; note: potency is the fitted concentration of half-maximal effect; % is set by controls: 0 for no effect and ±100 for the full control effect; nearly all actives have a fitted effect of over 65% in size
Target sequence (O75874 whole entry R132H, stated change not applied): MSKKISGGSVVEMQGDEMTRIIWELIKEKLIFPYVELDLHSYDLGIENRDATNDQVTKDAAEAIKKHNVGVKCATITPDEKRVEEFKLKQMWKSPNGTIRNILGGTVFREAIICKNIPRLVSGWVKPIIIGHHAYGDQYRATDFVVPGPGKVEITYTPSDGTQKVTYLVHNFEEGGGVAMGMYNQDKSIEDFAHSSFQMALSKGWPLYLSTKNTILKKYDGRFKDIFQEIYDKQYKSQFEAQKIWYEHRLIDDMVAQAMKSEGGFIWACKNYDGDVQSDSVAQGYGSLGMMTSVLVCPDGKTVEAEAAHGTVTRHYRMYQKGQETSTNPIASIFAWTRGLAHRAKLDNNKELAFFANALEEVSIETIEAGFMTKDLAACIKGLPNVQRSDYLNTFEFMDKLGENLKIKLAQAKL
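IDH1-R132H (0.5 ug/mL dispensed) in pH 7.5 Tris buffer was preincubated 30 min with compound, then given a substrate mix of 0.016 mM NADPH and 2 mM alpha-KG for 80 min at room temperature; remaining NADPH was read by diaphorase/resazurin fluorescence.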
Nrf2 block – blocks Nrf2 signaling | A549 ARE-Fluc reporter, luciferase luminescence, 18-24 h | Potency, µM (top dose mostly 46 µM), without a hit: at the top dose activity change, negative = inhibition, most hits filed as inhibitors | actives 2.1% (n = 360,000); note: potency is the fitted concentration of half-maximal effect; % is set by controls: 0 for no effect and ±100 for the full control effect; nearly all actives have a fitted effect of over 60% in size
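A549 ARE_Fluc cells (5000/well, 5% FBS OPTI-MEM) pre-incubated 2 h, then treated with compounds 18-24 h at 37C/5% CO2 in concentration-response. CellTiter-Fluor viability read first; BugLite luciferase luminescence after 15 min at room temperature gives Nrf2 activity.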
* marks the source's active call; other numbers are inactive results; i = inactive; u = inconclusive; x = no result given; ! = repeats disagree; [ ] = dose if it differs, or a comment. Sampled rows, rich in hits. Any-hit rate of the full collection: about 2.7%. Unless noted, calls come from the whole dose curve; as a rule, active = well fitted curve in the direction sought with a large enough effect; inconclusive = small, poorly fitted or top-dose-only effect, or another doubt; inactive = no such curve, though single readings can be large; an effect the other way counts as inactive or inconclusive.

SMILES	ALOX12 inh	LDHA block	Nrf2 activator	A549 viability	mIDH1 inhibitor	Nrf2 block
Cc1c(CC(=O)NCC(c2ccccc2)c2ccccc2)c(=O)oc2cc(O)ccc12	-2.8%	10.7	x	x	x	x
CCCCCNC(=O)c1cc(-c2ccc(OC)cc2)nc2ccccc12	31.6µM*	-4.2	x	x	x	x
COc1ccc(-c2cc(C)no2)cc1S(=O)(=O)N1CCN(c2cccc(C)c2)C(C)C1 (stereo not given)	-7.9%	0.7	0.3%	-4.8%	2.9%	u
Cc1ccccc1OCC(=O)Nc1ccc(Cc2ccncc2)cc1	8.6%	-3.7	0.1%	4.6%	16.8%	13µM*
COc1ccc(-c2nnc(SCc3csc(Nc4ccccc4)n3)o2)cc1OC	u	-1.1	x	x	x	x
CC(C)(CNC(=O)CCNC(=O)C1CCCC1)c1ccc(Br)cc1	-27.5%	5.0	x	x	x	x
CC(=O)NC12CC3CC(C1)CC(C(=O)NCCCC1CCCC1)(C3)C2	2.4%	-4.9	x	x	x	x
OC(CNCC1(c2ccccc2)CCCC1)COc1ccccc1 (stereo not given)	u	-8.3	x	x	x	x
Nc1ccn([C@@H]2O[C@H](CO)[C@@H](O)[C@H]2O)c(=O)n1	22.5%	-12.5	-1.1%	2.0%	14.0%	-16.3%
COc1cccc2[nH]c3c(N4CCC5(CC4)OCCO5)ncnc3c12	93.5%	1.6	3.2%	14.4%	-2.5%	0.5%
Fc1cccc(/C=N/Nc2ccc(Cl)c(Cl)c2)c1	5.01µM*	-7.0	x	x	x	x
Cc1cccc(N2CCN(c3ncnc4onc(C)c34)CC2C)c1 (stereo not given)	u	3.5	-0.5%	u	7.7%	23.1µM*
c1ccc2c(-c3ccn[nH]3)cccc2c1	25.1µM*	-14.3	x	x	x	x
COc1ccccc1N1CCN(/N=C/c2cc([N+](=O)[O-])ccc2Cl)CC1	-4.3%	0.5	3.3%	-1.5%	0.0%	21.3%
COc1ccc(C2=NOC(C(=O)Nc3cc(Br)ccc3O)C2)cc1OC (stereo not given)	10µM*	-11.9	20.1%	-13.7%	-8.6%	-27.0%
C[n+]1ccc(/C=C/c2ccc(Br)cc2)cc1	-23.4%	-32.5*	11.1%	u	2.7%	7.31µM*
CN(CC(=O)Nc1ccccc1SC(F)F)S(=O)(=O)c1ccc2ccccc2c1	u	13.3	x	x	x	x
Cc1c(-c2ccccc2)c(=O)oc2ccc(OC(=O)c3ccccc3)cc12	25.4%	5.6	x	x	x	x
Cc1ccccc1-c1noc(CN2CCC(c3ccn[nH]3)CC2)n1	u	-0.3	x	x	x	x
Cc1ccccc1CNC(=O)c1cnc2ccccc2n1	4.47µM*	-11.8	x	x	x	x
COc1cc2c(cc1C(F)(F)F)N(C(=O)Nc1cc(F)cc(-c3cccnc3)c1)CC2	89.9%	-13.0	x	x	x	x
Cn1cccc1CN1CCC2(CC1)COc1ccccc1C(=O)N2	56.2µM*	x	x	x	x	x
O=C(/C=C/c1ccc(Cl)cc1Cl)OCc1c(F)cccc1Cl	-25.7%	2.3	x	x	x	x
O=C1C(=Cc2cccc(F)c2)Cc2ccccc21	-7.0%	1.1	10µM*	x	x	x
O=C(Nc1ccccc1)N[C@H]1[C@H](O)[C@@H](N2CCN(c3ccccc3)CC2)[C@@H]2OC[C@H]1O2	112µM*	x	x	x	x	x
SMILES	ALOX12 inh	LDHA block	Nrf2 activator	A549 viability	mIDH1 inhibitor	Nrf2 block
CC(/C=C1\SC(=S)N(NS(=O)(=O)c2ccc(C)cc2)C1=O)=C\c1ccccc1	15.8µM*	-12.5	6.3%	-15.2%	0.9%	-13.2%
CC/C(C)=N/Nc1cccc([N+](=O)[O-])c1	1.12µM*	0.8	0.1%	0.1%	-5.5%	-8.7%
CC(/C=C/c1cccnc1)=C\C(=O)O	u	5.7	x	x	x	x
Cc1cccc(C(=O)OCC(=O)c2c(N)n(CC(C)C)c(=O)n(C)c2=O)c1[N+](=O)[O-]	-29.8%	-7.6	0.3%	-14.6%	-10.4%	u
C=C(c1cccc2ccccc12)P(=O)(O)O	12.6µM*	2.3	-0.5%	18.4%	2.1%	x
COc1ccc2c3c([nH]c2c1)[C@@H](CO)N(Cc1ccccc1)CC31CN(C(=O)Cc2ccccc2)C1	5.01µM*	x	x	x	x	x
CCOc1ccccc1NC(=O)C1CCCN1C(=O)C12CC3CC(CC(C3)C1)C2 (stereo not given)	94.5%	-22.1	x	x	x	x
N#CNC(=Nc1cccc(F)c1)SCc1ccccc1	u	0.3	11.3%	1.7%	2.8%	-23.9%
Cc1ccc(/C=C/C(=O)c2cc(Cl)ccc2O)cc1	-59.0%	-1.9	x	x	x	x
CC(C)C(NC(=O)c1ccc(C23CC4CC(CC(C4)C2)C3)cc1)C(=O)O (stereo not given)	-26.2%	3.1	x	x	x	x
O=C(Nc1ccc2ccccc2c1)c1cccc2ccccc12	3.9%	-10.1	6.0%	3.7%	12.7%	u
O=C(CCSC1=NCCCN1)c1ccc(F)cc1	44.7µM*	-1.3	2.3%	-1.0%	-0.4%	-6.0%
CC(C)(c1cc(Br)c(O)c(Br)c1)c1cc(Br)c(O)c(Br)c1	44.7µM*	-2.4	-0.9%	-6.6%	-8.5%	0.5%
COC(=O)c1ccc(CSc2n[nH]c(=S)s2)o1	15.8µM*	0.9	2.1%	9.2%	5.1%	x
Cc1ccccc1NC(=S)NC(=O)/C=C/c1ccco1	0.0%	2.7	17.8µM*	-25.8%	5.0%	u
COc1cc(C#N)ccc1OC(C)C(=O)c1ccc2c(c1)CCC2 (stereo not given)	51.2%	0.8	x	x	x	x
CN1CCN(C(=O)CCCN2C(=O)/C(=C/c3ccc(Cl)cc3)SC2=S)CC1	x	1.4	u	u	3.5%	u
CCC(=O)Nc1ccc(C(=O)OCC(=O)c2ccc(C)c([N+](=O)[O-])c2)cc1	-14.9%	-5.1	0.1%	x	5.8%	7.31µM*
CCCC(C)NC(=O)COC(=O)CCS(=O)(=O)c1ccc(C)cc1 (stereo not given)	-25.2%	-30.8*	x	x	x	x
CN(CCC#N)C(=O)COC(=O)c1ccccc1C(=O)c1ccc(Cl)c([N+](=O)[O-])c1	-23.3%	-2.5	15.8µM*	-17.2%	2.2%	-27.1%
CC1=C(C(=O)OCc2ccccc2)C(c2ccccc2[N+](=O)[O-])NC(=O)N1C (stereo not given)	15.8µM*	2.6	-0.8%	1.4%	-5.8%	-21.8%
Cc1ccccc1CN1CCN(C(=O)c2cccc3ccccc23)CC1	2.82µM*	-10.0	-0.2%	-14.2%	2.1%	-25.4%
CCOc1cc(-c2noc(-c3ccccc3)n2)ccc1OCC(=O)NC(C)(C)C	u	-2.0	x	x	x	x
COc1ccc(N(Cc2cc(CN3CCOCC3)cs2)S(=O)(=O)c2cc(C)cc(C)c2)cc1	u	3.0	x	x	x	x
CC(C)n1c2ccccc2c2cc([N+](=O)[O-])ccc21	12.4%	-1.2	0.8%	-0.3%	0.4%	-8.1%
